In PubChem BioAssay (NCATS):
Inconclusive results are not listed. Calls of active or inactive are those of the source. Calls follow the shape of the dose curve; as a rule, active = well fitted curve in the direction sought with a large enough effect; inconclusive = small, poorly fitted or top-dose-only effect, or another doubt; inactive = no such curve, though single readings can be large; an effect the other way counts as inactive or inconclusive.

Tests used:
[1] = test system: HeLa; assay: Primary qHTS to identify gynecologic anti-cancer compounds using libraries of approved drugs and bioactive compounds (AID 1345084); conditions: Gynecologic cancer cell panel viability, ATPlite luminescence, 48 h; series mostly up to 57.5 µM; also: nearly all actives have a fitted effect of over 55% in size; also: potency is read from the fitted curve at half-maximal effect
In short: (§1)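 Cells, 1,000 per well, were allowed to settle for 16 h at 37 C before compound addition. Five concentrations were tested for 48 h, and viability was read by ATPlite luminescence after 15 min at room temperature.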

[2] = test system: Hek293T; assay: as above; conditions: Gynecologic cancer cell panel viability, ATPlite luminescence, 48 h, control line for the selectivity index; series mostly up to 57.5 µM
In short: as §1

[3] = test system: JEG-3; assay: as above; conditions: Gynecologic cancer cell panel viability, ATPlite luminescence, 48 h; series mostly up to 57.5 µM
In short: as §1

[4] = test system: OV90; assay: as above; conditions: Gynecologic cancer cell panel viability, ATPlite luminescence, 48 h; series mostly up to 57.5 µM
In short: as §1

[5] = test system: PA-1; assay: as above; conditions: Gynecologic cancer cell panel viability, ATPlite luminescence, 48 h; series mostly up to 57.5 µM
In short: as §1

[6] = test system: SKOV3; assay: as above; conditions: Gynecologic cancer cell panel viability, ATPlite luminescence, 48 h; series mostly up to 57.5 µM
In short: as §1

[7] = test system: Tov-21-G; assay: as above; conditions: Gynecologic cancer cell panel viability, ATPlite luminescence, 48 h; series mostly up to 57.5 µM
In short: as §1

[8] = test system: Tov112D; assay: as above; conditions: Gynecologic cancer cell panel viability, ATPlite luminescence, 48 h; series mostly up to 57.5 µM
In short: as §1

[9] = qHTS assay to identify inhibitors of the type 1 interferon - major histocompatibility complex class I in skeletal muscle: Counter screen cell viability and HiBit confirmation (AID 1347412); conditions: iHSKM muscle cells + IFN-b, HiBiT or CellTiter-Glo, 24 h, at 45.9 µM (top of the series); also: nearly all actives have a fitted effect of over 60% in size
In short: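 Duplicate plates, pinned identically: one read for HiBiT-tagged endogenous HLA-B luminescence, the other for ATP-content viability via CellTiter Glo. Cells were genome-engineered human myoblasts given 4 ng/ml IFN-b; compounds 12-pt, 1:3 from 46 uM final; 24 hr exposure.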

[10] = Drug repurposing screens with cells derived from glioblastoma tumor samples (AID 1345199); conditions: GBM patient neurospheres viability, ATP luminescence, 48 h; also: nearly all actives have a fitted effect of over 40% in size; also: potency is read from the fitted curve at half-maximal effect
In short: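 Four patient lines of CD133+ GBM neurospheres were screened at several concentrations; hits were retested in those lines plus three slower-growing GBM lines, using 48-hour treatment and ATP-based viability.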

[11] = at 45.9 µM (top of the series), tumour line B
[12] = at 45.9 µM (top of the series), tumour line D
[13] = at 46.1 µM (top of the series), tumour line C
[14] = at 20 µM (top of the series), tumour line C
[15] = at 21.2 µM (top of the series), tumour line B
% is scaled to controls: 0 for no effect and ±100 for the full control effect.

O=C(c1ccc(C(=O)N2CCC(N3CCCC3)CC2)c(Nc2ccccc2)c1)N1CCC(N2CCCC2)CC1
inactive: Potency [1] | Potency [2] | Potency [3] | Potency [4] | Potency [5] | Potency [6] | Potency [7] | Potency [8]

Cc1cnc(-c2cc(N3CCN(C(=O)CCS(C)(=O)=O)CC3)ncc2Cl)c(C)c1
inactive: Potency [1] | Potency [2] | Potency [3] | Potency [4] | Potency [5] | Potency [6] | Potency [7] | Potency [8]

O=C(Nc1cccc(C(F)(F)F)c1)Nc1cc(S(=O)(=O)NC2CC2)ccc1-c1ccsc1
inactive: Potency [1] | Potency [2] | Potency [3] | Potency [4] | Potency [5] | Potency [6] | Potency [7] | Potency [8]

CC1CCN(c2cc(N3CCN(C)CC3)ccc2NC(=O)c2cc(C#N)c[nH]2)CC1
inactive: Potency [1] | Potency [2] | Potency [3] | Potency [4] | Potency [5] | Potency [6] | Potency [7] | Potency [8]

CC(C)(O)CC(=O)NCCn1ccc2ncnc(Nc3ccc(Oc4cccc(C(F)(F)F)c4)c(Cl)c3)c21
active: Potency [6] 22.4 µM
inactive: Potency [1] | Potency [2] | Potency [3] | Potency [4] | Potency [5] | Potency [7] | Potency [8] | activity change, negative = inhibition ([9]; Viability) -19.7%

COc1ccc(CCC(=O)Nc2nc3ccc(Cl)cc3s2)cc1OC
inactive: Potency [1] | Potency [2] | Potency [3] | Potency [4] | Potency [5] | Potency [6] | Potency [7] | Potency [8]

O=S(=O)(O)c1ccc2cc(N=Nc3cc(S(=O)(=O)O)c4cccnc4c3O)ccc2c1
inactive: Potency [1] | Potency [2] | Potency [3] | Potency [4] | Potency [5] | Potency [6] | Potency [7] | Potency [8]

OC[C@H]1O[C@@H](OCCc2ccc(O)cc2)[C@H](O)[C@@H](O)[C@H]1O
inactive: Potency [1] | Potency [2] | Potency [3] | Potency [4] | Potency [5] | Potency [6] | Potency [7] | Potency [8]

Cc1nc2c([nH]1)CCN(C(=O)c1ccc(NC(=O)c3ccccc3-c3ccccc3)cc1)c1ccccc1-2
inactive: Potency [1] | Potency [2] | Potency [3] | Potency [4] | Potency [5] | Potency [6] | Potency [7] | Potency [8]

CN1C(=O)C(Cc2c[nH]c3ccccc23)NC1=S (stereo not given)
inactive: Potency [1] | Potency [2] | Potency [3] | Potency [4] | Potency [5] | Potency [6] | Potency [7] | Potency [8]

CCCCC(F)(F)[C@@]1(O)CC[C@H]2[C@H](CC(=O)[C@@H]2CCCCCCC(=O)O)O1
inactive: Potency [1] | Potency [2] | Potency [3] | Potency [4] | Potency [5] | Potency [6] | Potency [7] | Potency [8] | activity, negative = cell killing [10, 11] -4.88% | activity, negative = cell killing [10, 12] -10.8% | activity, negative = cell killing [10, 13] 12%

O=C1C(c2c(O)[nH]c3ccccc23)=Nc2ccccc21
inactive: Potency [1] | Potency [2] | Potency [3] | Potency [4] | Potency [5] | Potency [6] | Potency [7] | Potency [8]

CCCCC[C@H](O)C=C[C@H]1[C@H](O)CC(=O)[C@H]1CC=CCCCC(=O)O
inactive: Potency [1] | Potency [2] | Potency [3] | Potency [4] | Potency [5] | Potency [6] | Potency [7] | Potency [8]

NC(=O)c1ccc(N(C(N)=O)c2c(F)cccc2F)nc1-c1ccc(F)cc1F
inactive: Potency [1] | Potency [2] | Potency [3] | Potency [4] | Potency [5] | Potency [6] | Potency [7] | Potency [8]

CN(C)CCOc1cc(-c2cn[nH]c2)ccc1NC(=O)C1COc2ccccc2O1 (stereo not given)
inactive: Potency [1] | Potency [2] | Potency [3] | Potency [4] | Potency [5] | Potency [6] | Potency [7] | Potency [8]

CN(C)CCN(Cc1ccc(Cl)cc1)c1ccccn1
active: Potency ([10]; tumour line A) 10 µM
inactive: Potency [1] | Potency [2] | Potency [3] | Potency [4] | Potency [5] | Potency [6] | Potency [7] | Potency [8] | activity, negative = cell killing [10, 14] -14.6% | activity, negative = cell killing [10, 15] -16.9%

O=c1[nH]nc(OCCCc2ccc(Cl)cc2)c(NCc2cccnc2)c1Br
inactive: Potency [1]

CNC(=O)c1ccc2c(C(=Nc3cccc(CN(C)C)c3)c3ccccc3)c(O)[nH]c2c1
inactive: Potency [1] | Potency [2] | Potency [3] | Potency [4] | Potency [5] | Potency [6] | Potency [7] | Potency [8] | activity change, negative = inhibition ([9]; HiBiT) -0.844% | activity change, negative = inhibition ([9]; Viability) -1.9%

CCN1C[C@H](C)n2c(c(O)c3c(=O)n(Cc4ccc(F)c(Cl)c4)nc(C(=O)NC)c32)C1=O
inactive: Potency [1] | Potency [2] | Potency [3] | Potency [4] | Potency [5] | Potency [6] | Potency [7] | Potency [8]

Cc1ccccc1-n1c(Cn2nc(-c3cccc(O)c3)c3c(N)ncnc32)nc2cccc(C)c2c1=O
inactive: Potency [1] | Potency [2] | Potency [3] | Potency [4] | Potency [5] | Potency [6] | Potency [7] | Potency [8] | activity change, negative = inhibition ([9]; Viability) 7.45%

c1ccc(CNc2nc(N3CCOc4ccccc43)nc3c2CCCC3)cc1
inactive: Potency [1] | Potency [2] | Potency [3] | Potency [4] | Potency [5] | Potency [6] | Potency [7] | Potency [8]

O=C(CC12CC3CC(CC(C3)C1)C2)Nc1cccc2nc(NCCNCCO)ccc12
inactive: Potency [1] | Potency [2] | Potency [3] | Potency [4] | Potency [5] | Potency [6] | Potency [7] | Potency [8]

O[C@@H](COc1cccc2ncccc12)CN1CCN(C2c3ccccc3[C@@H]3[C@H](c4ccccc42)C3(F)F)CC1 (stereo not given in full)
inactive: Potency [1] | Potency [2] | Potency [3] | Potency [4] | Potency [5] | Potency [6] | Potency [7] | Potency [8]

CNC(=O)c1c(-c2ccc(F)cc2)oc2cc(N(CCO)S(C)(=O)=O)c(C3CC3)cc12
inactive: Potency [1] | Potency [2] | Potency [3] | Potency [4] | Potency [5] | Potency [6] | Potency [7] | Potency [8]

CC1=C(C(=O)Nc2cc3cn[nH]c3cc2F)C(c2ccc(C(F)(F)F)cc2)CC(=O)N1 (stereo not given)
inactive: Potency [1] | Potency [2] | Potency [3] | Potency [4] | Potency [5] | Potency [6] | Potency [7] | Potency [8]

O=C(O)CCNc1cc(N2CCc3ccccc3CC2)nc(-c2ccccn2)n1
inactive: Potency [1] | Potency [2] | Potency [3] | Potency [4] | Potency [5] | Potency [6] | Potency [7] | Potency [8]

O=C(CO)N1CCC(c2[nH]nc(-c3ccc(Cl)cc3)c2-c2ccncn2)CC1
inactive: Potency [1] | Potency [2] | Potency [3] | Potency [4] | Potency [5] | Potency [6] | Potency [7] | Potency [8]

c1ccc(-c2oc3ncnc(NC[C@@H]4CCCO4)c3c2-c2ccccc2)cc1
inactive: Potency [1] | Potency [2] | Potency [3] | Potency [4] | Potency [5] | Potency [6] | Potency [7]

Cc1cc(C(C)Nc2ccccc2)c2nc(N3CCOCC3)cc(=O)n2c1 (stereo not given)
inactive: Potency [1] | Potency [2] | Potency [3] | Potency [4] | Potency [5] | Potency [6] | Potency [7] | Potency [8]

C[C@@H]1C[C@H]2[C@@H]3CCC4=CC(=O)C=C[C@]4(C)[C@@]3(F)[C@@H](O)C[C@]2(C)[C@@]1(O)C(=O)CO
inactive: Potency [1] | Potency [2] | Potency [3] | Potency [4] | Potency [5] | Potency [6] | Potency [7] | Potency [8]

NS(=O)(=O)c1cc(Cl)c(Cl)c(S(N)(=O)=O)c1
inactive: Potency [1] | Potency [2] | Potency [3] | Potency [4] | Potency [5] | Potency [6] | Potency [7] | Potency [8] | activity, negative = cell killing [10, 14] 4.89% | activity, negative = cell killing [10, 15] -0.766% | activity, negative = cell killing ([10]; at 21.2 µM (top of the series), tumour line D) 5.15% | activity, negative = cell killing ([10]; at 21.3 µM (top of the series), tumour line A) -15%

C[C@@]1(c2cc(-c3cncnc3)c(F)cc2F)CCSC(N)=N1
inactive: Potency [1] | Potency [2] | Potency [3] | Potency [4] | Potency [5] | Potency [6] | Potency [7] | Potency [8]

COc1cc(Nc2nc3ccccc3nc2NS(=O)(=O)c2ccc(NC(=O)c3ccc(C)c(OC)c3)cc2)cc(OC)c1
inactive: Potency [1] | Potency [2] | Potency [3] | Potency [4] | Potency [5] | Potency [6] | Potency [7] | Potency [8]

CCN(CCO)CCCOc1ccc2c(Nc3cc(CC(=O)Nc4cccc(F)c4)[nH]n3)ncnc2c1
inactive: Potency [1] | Potency [2] | Potency [3] | Potency [6] | Potency [7]

O=C(Nc1cccc2c(=O)cc(-c3nn[nH]n3)oc12)c1ccc(OCCCCc2ccccc2)cc1
inactive: Potency [1] | Potency [2] | Potency [3] | Potency [5] | Potency [6] | Potency [7] | Potency [8] | activity, negative = cell killing [10, 11] 1.64% | activity, negative = cell killing [10, 12] -5.85% | activity, negative = cell killing [10, 13] 16%

CN(C)CCCNC(=O)c1ccc(-c2cc(O)c3ncccc3c2)cc1
inactive: Potency [1] | Potency [2] | Potency [3] | Potency [6]

CC(=O)Nc1cccc(-n2c(=O)n(C3CC3)c(=O)c3c(Nc4ccc(I)cc4F)n(C)c(=O)c(C)c32)c1
inactive: Potency [1] | Potency [2] | Potency [3] | Potency [5] | Potency [6] | Potency [7] | Potency [8]

C[C@H](c1ccc(F)cc1CCCC(=O)O)N(c1cc(F)ccc1F)S(=O)(=O)c1ccc(Cl)cc1
inactive: Potency [1] | Potency [2] | Potency [3] | Potency [4] | Potency [7] | Potency [8]

CN1CCN(c2cccc(Nc3nc4c(-c5ccc(S(C)(=O)=O)cc5)cccn4n3)c2)CC1
inactive: Potency [1] | Potency [2] | Potency [3] | Potency [4] | Potency [5] | Potency [8]
active: Potency [6] 2.82 µM

Cc1csc(-c2nnc(Nc3ccc(Oc4ncccc4-c4ccnc(N)n4)cc3)c3ccccc23)c1
inactive: Potency [1] | Potency [2] | Potency [3] | Potency [4] | Potency [5] | Potency [7]
